Shown are actives, neighbours in structure and some others; about 12% of the full set was active somewhere.
G9a inh = qHTS Assay for Inhibitors of Histone Lysine Methyltransferase G9a; Histone-lysine N-methyltransferase EHMT2 (Homo sapiens), Q96KQ7; G9a H3K9 monomethylation, AlphaScreen, 2 h; Potency, µM (highest dose often 102 µM), inactives show at the highest dose activity, negative = inhibition, usual class: inhibitors; 350,000 compounds, 8.8% hits; further: on the % scale 0 is the no-effect control and ±100 the full control effect; nearly all actives have a fitted effect of over 75% in size
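Compounds were preincubated with 20 nM G9a for 15 min, after which biotinylated H3K9 peptide (500 nM) and SAM (20 uM) started a 2 h room-temperature reaction. Monomethylated product was quantified by antibody-based AlphaScreen chemiluminescence.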
JMJD2A Tudor = qHTS Assay for Inhibitors of JMJD2A-Tudor Domain. Lysine-specific demethylase 4A (Homo sapiens), O75164. AlphaScreen JMJD2A-Tudor / H3K4me3 peptide binding. Potency, µM (doses to about 114 µM), for inactives: at the highest dose activity change, negative = inhibition, usual class: inhibitors. 390,000 compounds, 4.4% hits; further: on the % scale 0 is the no-effect control and ±100 the full control effect; nearly all actives have a fitted effect of over 50% in size
BAZ2B inh = qHTS Assay for Inhibitors of BAZ2B; Bromodomain adjacent to zinc finger domain protein 2B (Homo sapiens), Q9UIF8; AlphaScreen BAZ2B-H3K14Ac peptide displacement; Potency, µM (series often up to 114 µM), without a hit: at the highest dose activity change, negative = inhibition, hits mostly inhibitors; 360,000 compounds, 4.4% hits; further: on the % scale 0 is the no-effect control and ±100 the full control effect; nearly all actives have a fitted effect of over 60% in size
Target sequence (Q9UIF8 whole entry, looked up, the tested form may be a part): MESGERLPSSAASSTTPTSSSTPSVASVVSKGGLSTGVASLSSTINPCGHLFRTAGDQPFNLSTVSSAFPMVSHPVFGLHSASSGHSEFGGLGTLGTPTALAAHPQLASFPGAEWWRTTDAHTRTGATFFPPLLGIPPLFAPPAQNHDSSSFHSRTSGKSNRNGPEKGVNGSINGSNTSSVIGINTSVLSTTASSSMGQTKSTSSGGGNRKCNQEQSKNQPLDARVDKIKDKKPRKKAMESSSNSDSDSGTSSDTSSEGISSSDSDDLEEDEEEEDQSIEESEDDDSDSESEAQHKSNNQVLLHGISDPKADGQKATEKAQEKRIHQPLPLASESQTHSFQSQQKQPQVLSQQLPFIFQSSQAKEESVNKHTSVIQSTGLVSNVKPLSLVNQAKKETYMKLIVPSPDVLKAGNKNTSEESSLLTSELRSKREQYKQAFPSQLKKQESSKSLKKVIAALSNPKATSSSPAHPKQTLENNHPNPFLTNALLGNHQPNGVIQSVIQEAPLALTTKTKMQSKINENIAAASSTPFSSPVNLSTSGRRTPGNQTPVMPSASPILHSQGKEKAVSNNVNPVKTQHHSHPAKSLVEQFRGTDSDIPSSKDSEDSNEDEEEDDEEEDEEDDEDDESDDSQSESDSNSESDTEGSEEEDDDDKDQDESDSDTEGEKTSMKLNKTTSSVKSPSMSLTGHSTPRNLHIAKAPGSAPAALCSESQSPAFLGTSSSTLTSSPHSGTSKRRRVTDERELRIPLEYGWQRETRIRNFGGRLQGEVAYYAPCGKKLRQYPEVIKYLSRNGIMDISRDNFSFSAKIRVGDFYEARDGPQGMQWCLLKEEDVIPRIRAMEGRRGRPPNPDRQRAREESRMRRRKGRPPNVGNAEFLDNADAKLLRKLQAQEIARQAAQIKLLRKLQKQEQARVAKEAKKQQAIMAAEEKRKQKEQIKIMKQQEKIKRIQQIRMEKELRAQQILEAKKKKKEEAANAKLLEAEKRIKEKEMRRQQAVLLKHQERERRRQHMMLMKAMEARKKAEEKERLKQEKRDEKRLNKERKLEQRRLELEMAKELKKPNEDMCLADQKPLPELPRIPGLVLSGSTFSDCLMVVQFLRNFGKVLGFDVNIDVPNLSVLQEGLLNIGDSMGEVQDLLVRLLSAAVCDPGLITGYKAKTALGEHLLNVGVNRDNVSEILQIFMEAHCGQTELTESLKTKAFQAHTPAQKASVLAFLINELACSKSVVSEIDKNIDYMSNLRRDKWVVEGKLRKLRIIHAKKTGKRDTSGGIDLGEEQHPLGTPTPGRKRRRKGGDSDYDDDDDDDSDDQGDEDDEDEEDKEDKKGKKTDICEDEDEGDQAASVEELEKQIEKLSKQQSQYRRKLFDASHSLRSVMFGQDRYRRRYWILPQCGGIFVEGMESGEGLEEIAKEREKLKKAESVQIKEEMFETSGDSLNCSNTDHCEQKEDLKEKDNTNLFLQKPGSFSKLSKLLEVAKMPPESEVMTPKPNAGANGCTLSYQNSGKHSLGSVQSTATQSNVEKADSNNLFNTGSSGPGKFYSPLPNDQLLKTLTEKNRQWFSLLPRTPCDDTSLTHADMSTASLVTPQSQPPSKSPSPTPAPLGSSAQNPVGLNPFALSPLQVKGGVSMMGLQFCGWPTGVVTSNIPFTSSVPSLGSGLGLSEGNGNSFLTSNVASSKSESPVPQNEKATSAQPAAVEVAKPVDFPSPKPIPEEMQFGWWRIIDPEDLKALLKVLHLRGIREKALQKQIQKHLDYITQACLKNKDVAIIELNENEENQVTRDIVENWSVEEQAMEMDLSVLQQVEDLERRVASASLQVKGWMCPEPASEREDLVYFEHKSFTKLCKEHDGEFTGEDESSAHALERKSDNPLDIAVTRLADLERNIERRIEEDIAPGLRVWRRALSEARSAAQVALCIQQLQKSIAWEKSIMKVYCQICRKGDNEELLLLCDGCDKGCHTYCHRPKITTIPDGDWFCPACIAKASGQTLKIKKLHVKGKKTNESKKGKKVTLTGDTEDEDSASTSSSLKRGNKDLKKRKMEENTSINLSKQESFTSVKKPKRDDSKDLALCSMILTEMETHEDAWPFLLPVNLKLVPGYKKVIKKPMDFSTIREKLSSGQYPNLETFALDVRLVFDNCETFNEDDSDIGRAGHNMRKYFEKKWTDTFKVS
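Inhibition is scored as reduced AlphaScreen emission. The BAZ2B/b-H3(5-23)K14Ac complex (50 nM each) in PBS pH 7.4, 0.01% Tween-20 meets compound (up to 110 uM) for 30 min at RT before bead addition.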
PLK1 PBD inh = qHTS for Inhibitors of PLK1-PDB (polo-like kinase 1 - polo-box domain): Primary Screen. Plk1 PBD binding of FITC phosphopeptide, fluorescence polarization. Potency, µM, inactives show max response, negative = inhibition, most hits filed as inhibitors. 360,000 compounds, 2.8% hits; further: series mostly up to about 57 µM; on the % scale 0 is the no-effect control and ±100 the full control effect; nearly all actives have a fitted effect of over 65% in size
HP1b binding inh = HTS for Inhibitors of HP1-beta Chromodomain Interactions with Methylated Histone Tails | Chromobox protein homolog 1 (Homo sapiens), P83916 | AlphaScreen HP1-beta / biotin-H3K9me3 peptide binding | Potency, µM (doses to about 114 µM), for inactives: at the top dose activity change, negative = inhibition, hits mostly inhibitors | 390,000 compounds, 0.56% hits | AID 540317, 2011; further: nearly all actives have a fitted effect of over 70% in size
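HP1-beta protein (50 nM final) preincubated 30 min at room temperature with biotinylated H3(1-18)K9me3 peptide (50 nM) in PBS pH 7.4, 0.01% Tween-20, then compound added for 30 min. AlphaScreen streptavidin donor/nickel chelate acceptor beads (10 ug/mL final), 30 min dark, luminescence read.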
Sfp PPTase inh = qHTS Assay for Inhibitors of Bacillus subtilis Sfp phosphopantetheinyl transferase (PPTase) | 4'-phosphopantetheinyl transferase ffp (Bacillus subtilis), Q9F4F7 | Biochemical Sfp PPTase activity, qHTS | Potency, µM, inactives show largest response in the series, negative = inhibition, actives largely listed as inhibitors | 310,000 compounds, 3.5% hits;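 further: the enzyme is Sfp with the accession as filed and its product quenches rhodamine fluorescence; 0% = enzyme reaction without inhibitor and -100% = no enzyme wells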
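Fluorescence-quenching assay with 15 nM Sfp, 5 uM rhodamine-CoA and 12.5 uM BHQ-2-labelled ybbR peptide in pH 7.6 Hepes/MgCl2 buffer. Enzyme was pre-incubated with compound for 15 min at room temperature. Rate was taken from the 30-min fluorescence change (525/598 nm).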
The depositor's hits bear a star; ? = inconclusive; · = no result given; ! = not active in a repeat; [ ] = remark or other dose. The call rests on the fitted dose curve; in most records, active means well fitted curve in the direction sought with a large enough effect; inconclusive means small, poorly fitted or top-dose-only effect, or another doubt; inactive means no such curve, though single readings can be large; an effect the other way counts as inactive or inconclusive. Potency means the concentration at half of the fitted maximal effect.

SMILES	G9a inh	JMJD2A Tudor	BAZ2B inh	PLK1 PBD inh	HP1b binding inh	Sfp PPTase inh
CN(C)c1ccc(NC(=O)c2sc3nc4c(cc3c2N)N2CCC4CC2)cc1	5µM*	-19%	?	·	14%	·
COc1cc(C(=O)NC(=S)N2C[C@H]3C[C@H](C2)c2cccc(=O)n2C3)cc(OC)c1OC	25µM*	-9%	?	-8%	19%	?
CNC(C(=O)c1ccccc1)C(OC(C)=O)c1cccc([N+](=O)[O-])c1 (configuration not stated)	50µM*	-35%	-24%	-17%	6%	22%
c1cncc([C@H]2CCCCN2)c1	·	·	·	·	·	10%
C=CCn1c(O)c(C(CC)=NCCc2ccccc2)c(=O)[nH]c1=O	-10%	-11%	-6%	-6%	15%	4%
CCOc1ccc(CN(CCc2ccc3c(c2)OCO3)Cc2cccc(Br)c2)cc1	?	5µM*	?	·	?	·
CC1(C)C2C[C@@H](O)[C@]3(C)C(CC[C@@]4(C)[C@H](c5ccoc5)C[C@H]5O[C@]543)[C@@]2(C)[C@@H](O)C[C@H]1O (some centres not stated)	·	·	·	·	·	-24%
Cc1ccc(OCC(=O)N2CCN(Cc3ccc4c(c3)OCO4)CC2)cc1C	-8%[12.7 µM]	-15%	?	2%	16%	7%
Cc1ccc2c(c1)CC1(CN2C)C(=O)NC(=O)N(CCc2ccccc2)C1=O (configuration not stated)	7.9µM*	2%	-4%	-21%	47%	-27%
Cc1ccc(C)c(N2CCN(C(=O)C3CCN(Cc4nc(-c5cccc(Cl)c5)oc4C)CC3)CC2)c1	?	40µM*	8.9µM*	·	-23%	·
O=C(CSc1ccc(-c2ccco2)nn1)Nc1ccccc1	20µM*	-25%	-15%	-25%	2%	32µM*
CS(=O)(=O)NNP(=O)(NNS(C)(=O)=O)NC(=O)c1ccccc1	56µM*	6%	-10%	4%	31%	2%
Cc1[nH]n(-c2ccccc2)c(=O)c1C(C[N+](=O)[O-])c1ccccc1Cl (configuration not stated)	?	-17%[11.4 µM]	?	15µM*	5%	2%
Cc1cccc(CN2CCN(Cc3ccc(Cl)cc3)CC2)c1	7.1µM*	1.1µM*	32µM*	3%	?	?
CN1C(=O)CCS(=O)(=O)[C@H]1c1ccc(Cl)cc1	·	·	·	·	·	3%
COc1cc(CN2CC3CC(C2)c2cccc(=O)n2C3)cc(OC)c1OC (configuration not stated)	-11%[12.7 µM]	-28%	79µM*	1%	2%	-4%
CC1=NN(c2ccccc2)C(=O)C1/C=C1/C(=O)NC(=O)N(c2cc(C)cc(C)c2)C1=O (configuration not stated)	?	?	?	-17%	-2%	3%
CCc1ccc(OCC(=O)N2CCN(CCc3ccncc3)CC2)cc1	-1%[59 µM]	-23%	9%	·	51%	·
Fc1ccccc1CNC1CN2CCC1CC2 (configuration not stated)	?	40µM*	-14%	19µM*	-3%	10%
CC(=NCCN1CCOCC1)c1c(O)n(-c2ccccc2C)c(=O)[nH]c1=O	24%[59 µM]	-14%	3%	-5%	42%	7%
Cn1c(=O)oc2cc(S(=O)(=O)N3CCCC(C(=O)N4CCN(c5cccc(Cl)c5)CC4)C3)ccc21 (configuration not stated)	?	-15%	-12%	·	27%	·
CC(C)(O)C(Cl)(Cl)Cl	?	·	·	·	·	-12%
CCC12C=CCN3CCC4(c5ccc(OC)cc5N(C)C4[C@@](O)(C(=O)OC)C1OC(C)=O)C32 (some centres not stated)	·	·	·	·	·	3%
COC(=O)N(c1ccccc1)P1(=S)OCCO1	46%[59 µM]	?	55%	12µM*	-22%	5.6µM*
C/C=C1/C2C=C(C)CC1(N)c1ccc(=O)[nH]c1C2 (configuration not stated)	32%[59 µM]	·	·	·	·	7%
SMILES	G9a inh	JMJD2A Tudor	BAZ2B inh	PLK1 PBD inh	HP1b binding inh	Sfp PPTase inh
CON(C)C(=O)Nc1ccc(Br)cc1	·	·	·	·	·	8%
CC=C(C)C(=O)O[C@H]1C(C)=C2[C@@H]3OC(=O)[C@@](C)(O)[C@@]3(O)[C@@H](OC(=O)CCC)C[C@](C)(OC(C)=O)[C@@H]2[C@@H]1OC(=O)CCCCCCC	10%[59 µM]	·	·	·	·	7%
CCC(C)C1O[C@]2(C=CC1C)CC1CC(C/C=C(\C)[C@H](OC3CC(OC)C(O[C@H]4CC(OC)[C@@H](O)C(C)O4)C(C)O3)[C@@H](C)/C=C/C=C3\COC4C(O)C(C)=C[C@H](C(=O)O1)[C@@]34O)O2 (some centres not stated)	-31%[2.33 µM]	·	·	·	·	14%
N#CN=C1SCCN1Cc1ccc(Cl)nc1	·	·	·	·	·	7%
O=C(CCN1CC2CCC(CC2)C1)c1cccs1	·	-34%	·	24µM*	-29%	·
NC(=NCCCC(N)C(=O)O)N[N+](=O)[O-] (configuration not stated)	·	·	·	·	·	-9%
CC1CN(c2ccccc2)NC1=O (configuration not stated)	35µM*	13%	-22%	-7%	40%	11%
C=C(C)C1CCC(C)=CC1c1c(O)cc(O)cc1CCCCC (configuration not stated)	?	·	·	·	·	-1%
CCOP(=O)(c1ccccc1)C(O)c1ccc(F)cc1 (configuration not stated)	0.63µM*	5%	6%	2%	28%	22%
O=C(c1ccc2c(c1)N(Cc1ccc(F)cc1)C(=O)c1ccccc1S2)N1CCC2(CC1)OCCO2	3%[59 µM]	?	-19%	·	-8%	·
CCCCCSc1cc(O)c(C(CNC)C(C)C)cc1OC (configuration not stated)	11µM*	?	?	-6%	9%	-14%
c1ccc(SSc2ccccc2)cc1	16%[59 µM]	119%	114%	1.1µM*	184%	?
O=C(CC1NCCC[C@H]1O)Cn1cnc2cc(Br)c(Cl)cc2c1=O (some centres not stated)	-50%[12.7 µM]	·	·	·	·	?
CCN1C[C@]2(COC)CC[C@H](OC)[C@@]34C5C[C@@H]6[C@@H](OC)C[C@@]7(OCO[C@@]7([C@@H](O)C23)[C@@H]14)C5[C@H]6OC (some centres not stated)	48%[59 µM]	·	·	·	·	7%
CC1(C)Cc2c(sc3c2C(=O)NC(c2cccnc2)N3)CO1 (configuration not stated)	?	-19%	6%	-28%	29%	40µM*
CC([C@H](O)c1ccccc1)N(C)C (some centres not stated)	?	·	·	·	·	18%
CCCCn1c(O)c(C=Nc2c(C)n(C)n(-c3ccccc3)c2=O)c(=O)[nH]c1=O	56µM*	-2%	-1%	-10%	26%	7%
O=C(CCC(=O)Nc1ccccc1Cl)N/N=C/c1ccccc1	8%[59 µM]	-6%	5%	-9%	41%	-2%
CC(C)c1ccc(Oc2cccc3c2S(=O)(=O)N(C2CCCC2)CC(COCc2ccccc2)O3)cc1 (configuration not stated)	·	-6%	·	-9%	64%	·

Compound activity (PubChem BioAssay)
